Compound activity (PubChem)
MLL AF4-AF9 inh: inhibitors of AF4 peptide binding to AF9, primary screen, biochemical, AlphaScreen, biotin-AF4 peptide, FLAG-AF9, single point. Protein AF-9 (Homo sapiens), P42568. inhibition, % at 10 µM. actives 0.47% (n = 350,000). AID 651704, 2012;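 active means every replicate reaching a set inhibition limit, whatever the replicate mean, cut at about 25% in these data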
Target sequence (P42568 whole entry, looked up): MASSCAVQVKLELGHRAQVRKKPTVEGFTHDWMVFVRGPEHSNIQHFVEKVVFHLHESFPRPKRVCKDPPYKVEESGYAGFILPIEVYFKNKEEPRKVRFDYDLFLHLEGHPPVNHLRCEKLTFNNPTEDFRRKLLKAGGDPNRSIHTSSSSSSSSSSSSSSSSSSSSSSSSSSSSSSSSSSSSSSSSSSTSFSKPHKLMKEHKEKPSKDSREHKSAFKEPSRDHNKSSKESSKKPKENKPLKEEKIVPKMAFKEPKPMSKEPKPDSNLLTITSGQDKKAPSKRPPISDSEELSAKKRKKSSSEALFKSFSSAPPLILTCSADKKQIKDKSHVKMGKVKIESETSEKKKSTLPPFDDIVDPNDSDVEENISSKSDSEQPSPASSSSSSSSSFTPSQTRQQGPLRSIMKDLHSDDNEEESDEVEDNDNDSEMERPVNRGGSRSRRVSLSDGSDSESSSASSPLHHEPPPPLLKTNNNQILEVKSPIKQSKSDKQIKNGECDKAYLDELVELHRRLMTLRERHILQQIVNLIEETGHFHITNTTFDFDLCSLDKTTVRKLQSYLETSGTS
Casp6 inh: human caspase-6 inhibitors, primary screen, biochemical, VEID-R110 fluorescence, single point, set 2; purified caspase-6, Z-VEID-R110 cleavage fluorescence; inhibition, % at 12.5 µM; actives 0.53% (n = 350,000);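 active means mean inhibition across replicates at least about 35%, with every replicate also reaching that limit, limit read from the data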
Ecoli rRNA inh: reduced GFP signal of wild-type E. coli, primary screen, bacterial rRNA inhibitor project, GFP/RFP fluorescence, OD600, single point. E. coli WT GFP vs humanized-ribosome RFP mutants, 24 h; stronger effect = lower value; DMSO median 0, no signal -100. GFP signal change (wild-type ribosome), % (test concentration not listed). actives 1.6% (n = 350,000). AID 720706, 2013;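 active means significant combined selectivity score with lowered wild-type GFP, culture density cut under 30%, mutant RFP and density less affected; inactive means any of these conditions unmet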
RAD52 anneal inh: RAD52 DNA annealing inhibitors, primary screen, biochemical, FRET, single point, set 2. DNA repair protein RAD52 homolog (Homo sapiens), P43351. recombinant RAD52 DNA annealing, FRET fluorescence. inhibition, % at 18.7 µM. actives 0.46% (n = 360,000);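 active means every replicate showing at least 50% inhibition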
NSD2 inh: NSD2 histone methyltransferase inhibitors, primary screen, biochemical, AlphaScreen, single concentration, set 2; Histone-lysine N-methyltransferase NSD2 (Homo sapiens), O96028; NSD2 peptide methylation, 120 min; inhibition, % at 12.5 µM; actives 0.54% (n = 310,000); in the data active means inhibition above about 50%
Each line names hits and unclear results; the compound was inactive in the other large screens; ! = not confirmed by another sample. Compounds with a hit are over-represented: about 2.5% of the library has one in this group of screens.

Cc1cccn2c(=O)c3cc(C#N)c(=NC(=O)c4ccco4)n(Cc4ccco4)c3nc12	Casp6 inh 67
COc1cc2c(cc1OC)CN(C(=O)/C=C/c1ccc([N+](=O)[O-])cc1)CC2	Ecoli rRNA inh -17.2
COc1ccc(S(=O)(=O)N(C)C[C@@H]2Oc3ccc(NC(=O)Cn4cnnn4)cc3CC(=O)N([C@H](C)CO)C[C@H]2C)cc1	none (no result: NSD2 inh)
CC1CN(C(=O)C2CCCCC2)C(C)CN1C(=O)C1CCCCC1 (centres undefined)	none (no result: MLL AF4-AF9 inh, Casp6 inh, Ecoli rRNA inh, RAD52 anneal inh)
O=C1Nc2ccccc2C1Cc1ccccn1 (centres undefined)	none
Cc1ccc(C)c(Sc2ccc(S(=O)(=O)Nc3ccc(C(=O)O)cc3)cc2)c1	none (no result: Ecoli rRNA inh)
COC(=O)c1ccc(C(=O)Nc2ccc3nc(-c4cccnc4)[nH]c3c2)cc1	none (no result: MLL AF4-AF9 inh, Casp6 inh, Ecoli rRNA inh, RAD52 anneal inh)
Cc1ccn2c(Nc3ccccc3C)c(-c3ccccn3)nc2c1	none (no result: MLL AF4-AF9 inh)
C[C@H](CO)N1C[C@H](C)[C@H](CN(C)C(=O)Nc2ccc(F)cc2)Oc2cc(/C=C/c3ccccc3)ccc2S1(=O)=O	none (no result: Ecoli rRNA inh, NSD2 inh)
O=S(=O)(Nc1ccc(C(O)(C(F)(F)F)C(F)(F)F)cc1)c1ccc(-c2ccccc2)s1	none (no result: MLL AF4-AF9 inh, Casp6 inh, Ecoli rRNA inh, RAD52 anneal inh)
CCN1CCN(c2cc(C)c3cc(NC(=S)N4CCN(c5ccccc5)CC4)ccc3n2)CC1	none
Nc1nonc1-n1nnc(C(=O)N/N=C/c2cccc(Cl)c2)c1-c1cccs1	Ecoli rRNA inh -16.9
C[C@H](CO)N1C[C@H](C)[C@@H](CN(C)C(=O)Nc2cccc3ccccc23)Oc2ccc(N(C)C)cc2C1=O	none (no result: NSD2 inh)
CCCN1C[C@@H](C)[C@H](OC)CN(C)C(=O)c2ccc(NC(=O)Nc3ccccc3F)cc2OC[C@@H]1C	none (no result: NSD2 inh)
C[C@H]1CN([C@@H](C)CO)C(=O)c2cccc(NC(=O)NC3CCCCC3)c2O[C@@H]1CN(C)S(=O)(=O)c1ccc(F)cc1	none (no result: NSD2 inh)
COc1ccc(C(C#N)N2N=C(C)CC2c2ccccc2)cc1 (centres undefined)	none
CO[C@H]1CN(C)C(=O)c2cc(NC(=O)Nc3ccc(Cl)c(Cl)c3)ccc2OC[C@@H](C)NC[C@H]1C	RAD52 anneal inh 51.8 (no result: MLL AF4-AF9 inh, Casp6 inh, NSD2 inh)
COc1ccc(NC(=O)N(C)C[C@@H]2Oc3c(NS(=O)(=O)c4ccccc4)cccc3C(=O)N([C@H](C)CO)C[C@H]2C)cc1	none (no result: MLL AF4-AF9 inh, Casp6 inh, RAD52 anneal inh, NSD2 inh)
N#Cc1c(N)nc2c(c1N)CC(=O)N2c1ccc(Cl)cc1	Ecoli rRNA inh -31
N#Cc1cc2c(nc1SCC(O)CS(=O)(=O)Cc1ccccc1)CCCC2 (centres undefined)	Ecoli rRNA inh -35
Cc1cc(C)nc(NC(=O)c2c(-c3c(Cl)cccc3Cl)noc2C)n1	none (no result: MLL AF4-AF9 inh, Casp6 inh, Ecoli rRNA inh, RAD52 anneal inh)
C[C@H](CO)N1C[C@H](C)[C@H](CN(C)S(=O)(=O)c2cccs2)OCCCC[C@H](C)Oc2ccc(NS(=O)(=O)c3cn(C)cn3)cc2C1=O	RAD52 anneal inh 108.9 (no result: NSD2 inh)
O=[N+]([O-])c1ccccc1C(=Nc1ccccc1)c1c(O)cc(O)cc1O	Ecoli rRNA inh -21.2
COc1ccc(NCc2ccc(OC)c(Cn3ccnc3)c2)c(OC)c1	MLL AF4-AF9 inh 34
O=C(O)CSCC(=O)N(Cc1ccccc1)c1nc(-c2ccccc2)c(-c2ccccc2)s1	Casp6 inh 37
CCC(=O)c1ccc(OCCn2cnc3ccccc32)cc1	Ecoli rRNA inh -33.8
CCNC(=O)C[C@@H]1CC[C@H]2[C@@H](COC[C@H](O)CN2C(=O)C2CCOCC2)O1	none (no result: NSD2 inh)
COc1ccc(NC(=O)CC(C)C)c([N+](=O)[O-])c1	none
C[C@H](CO)N1C[C@H](C)[C@H](CN(C)Cc2ccc(C(F)(F)F)cc2)Oc2c(NC(=O)c3cnccn3)cccc2C1=O	none (no result: NSD2 inh)
Cc1ccc(C)c(C(=O)COC(=O)c2n[nH]c3ccccc23)c1	none
C[C@@H]1CN([C@H](C)CO)C(=O)c2cccc(NC(=O)Nc3ccc4c(c3)OCO4)c2O[C@@H]1CN(C)C(=O)Nc1ccccc1	none (no result: MLL AF4-AF9 inh, Casp6 inh, RAD52 anneal inh, NSD2 inh)
COc1ccc2[nH]cc(CCNC(=S)NCCc3ccccc3)c2c1	Ecoli rRNA inh -35.0 (no result: NSD2 inh)
Fc1ccc(F)c(CN2[C@@H]3CNC[C@H]2C3c2ccc(-c3ccncc3)cc2)c1 (some centres undefined)	MLL AF4-AF9 inh 26!, RAD52 anneal inh 81! (no result: NSD2 inh)
C[C@H](CO)N1C[C@H](C)[C@H](CN(C)C(=O)NC2CCCCC2)OCCCC[C@H](C)Oc2ccc(NS(=O)(=O)c3ccc(Cl)cc3)cc2C1=O	none (no result: NSD2 inh)
COc1ccccc1NC(=O)N1CC[C@@H]2[C@H]1c1cc(C#Cc3ccc(F)cc3)ccc1N(C)[C@@H]2CO	RAD52 anneal inh 70 (no result: NSD2 inh)
COc1cccc(NC(=O)C2CCC(CNS(=O)(=O)c3cccc4cccnc34)CC2)c1 (centres undefined)	Ecoli rRNA inh -26
COc1ccc(NC(=O)COc2ccc(C(=O)OCC(=O)N(C(C)C)C(C)C)cc2OC)cc1	Ecoli rRNA inh -27.3
CCn1c(=O)cc(OCC(=O)NCCCN2CCC(C)CC2)c2ccccc21	none (no result: MLL AF4-AF9 inh, Casp6 inh, Ecoli rRNA inh, RAD52 anneal inh)
COc1ccc2c3c(n(C)c2c1)[C@@H](CO)N(C(C)=O)CC31CN(C(=O)c2ccccc2)C1	none (no result: MLL AF4-AF9 inh, Casp6 inh, RAD52 anneal inh, NSD2 inh)
Cn1nc(C(C)(C)C)cc1C(=O)NNC(=O)c1cccc(Cl)c1	MLL AF4-AF9 inh 39.7
C[C@@H]1CN([C@@H](C)CO)C(=O)c2cc(C#C[C@@H](C)O)cnc2O[C@@H]1CN(C)Cc1ccccn1	none (no result: NSD2 inh)
Cc1nc(SCC(=O)NC2CCCC2)[nH]c(=O)c1Cc1ccccc1	none
CC1=C(C#N)c2nc(N)c(C#N)c(C)c2/C1=C\c1ccc(OCC(=O)O)c(Cl)c1	NSD2 inh 56.6
CC(C)NC(=O)N(C)C[C@@H]1Oc2ncc(C#Cc3ccccc3F)cc2C(=O)N([C@@H](C)CO)C[C@H]1C	none (no result: NSD2 inh)
O=S(=O)(O)c1cc(Cl)cc(N=Nc2ccc(O)cc2O)c1O	Casp6 inh 76.8, NSD2 inh 112.6
CCc1ccccc1NC(=O)CN(C)Cc1c(O)ccc2ccccc12	none
C[C@H](CO)N1C[C@H](C)[C@H](CN(C)Cc2ccc(Oc3ccccc3)cc2)Oc2ccc(N(C)C)cc2CC1=O	MLL AF4-AF9 inh 27 (no result: NSD2 inh)
COCC(=O)Nc1ccc2c(c1)C(=O)N(C)[C@H]1CC[C@H](CC(=O)Nc3ccccc3OC)O[C@@H]1CO2	none (no result: Ecoli rRNA inh, NSD2 inh)
O=C(NCCN1CCN(Cc2ccccc2)CC1)Nc1cc(Cl)cc(Cl)c1	Ecoli rRNA inh -49
CC(=O)N(C)C[C@@H]1Oc2cc(C#CC3CC3)ccc2S(=O)(=O)N([C@@H](C)CO)C[C@H]1C	none (no result: MLL AF4-AF9 inh, Casp6 inh, RAD52 anneal inh, NSD2 inh)
Cc1ccc(C2=NS(=O)(=O)N(C)C(C(=O)Nc3cc(C)n(CC(=O)N4CCC(C)CC4)n3)=C2)cc1	Ecoli rRNA inh -28.9
CCOC(=O)c1nc(C)sc1-c1ccnn1S(=O)(=O)c1cccc(Cl)c1	Ecoli rRNA inh -29
Cc1ccc(CSCC(=O)Nc2ccc3c(c2)OCO3)cc1	Ecoli rRNA inh -30 (no result: MLL AF4-AF9 inh)
